# An excerpt weighted towards active compounds, which were near 3.3% of everything screened.
# UBC13 inh: blocks human UBC13 polyubiquitin chain formation | AID 485273 | inhibition, % at 20 µM | P61088 | 0.47% of 330,000 active | TR-FRET; in the data active = inhibition above about 45%, passing the limit was not always enough
# Target sequence (P61088 whole entry, looked up): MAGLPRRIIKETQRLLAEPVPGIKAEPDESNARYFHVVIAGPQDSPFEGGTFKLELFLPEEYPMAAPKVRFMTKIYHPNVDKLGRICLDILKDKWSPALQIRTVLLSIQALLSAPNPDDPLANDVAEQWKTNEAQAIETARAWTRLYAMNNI
# sPLA2-III inh: Inhibits HGIII-sPLA2 liposome hydrolysis, primary screen | Q9NZ20 | QFRET BODIPY PC-A2 liposome hydrolysis, fluorescence | inhibition, % at 12.2 µM | 0.56% of 370,000 active | AID 743126;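 active = inhibition above mean plus 3 SD of compounds lying within the high and low control bounds, cut at about 19% in these data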;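 note: 0% = median of test compound wells and 100% = no enzyme DMSO wells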
# Target sequence (Q9NZ20 whole entry, looked up): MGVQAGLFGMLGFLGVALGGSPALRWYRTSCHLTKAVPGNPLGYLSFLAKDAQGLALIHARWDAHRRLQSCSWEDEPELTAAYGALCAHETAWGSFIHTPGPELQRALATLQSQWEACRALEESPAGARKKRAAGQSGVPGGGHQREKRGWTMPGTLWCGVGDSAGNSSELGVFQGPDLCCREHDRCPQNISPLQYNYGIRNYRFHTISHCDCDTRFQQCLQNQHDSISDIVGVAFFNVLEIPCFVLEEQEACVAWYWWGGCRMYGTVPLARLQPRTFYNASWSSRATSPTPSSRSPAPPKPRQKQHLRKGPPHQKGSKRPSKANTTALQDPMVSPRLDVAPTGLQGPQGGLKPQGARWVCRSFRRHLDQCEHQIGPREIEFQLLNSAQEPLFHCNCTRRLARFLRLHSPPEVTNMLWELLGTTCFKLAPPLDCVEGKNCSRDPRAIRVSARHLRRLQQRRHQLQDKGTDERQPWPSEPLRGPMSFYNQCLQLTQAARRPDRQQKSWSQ
# NR3A LBD binder: NR3A (human) ligand-binding domain modulation; NR3A LBD differential scanning fluorimetry, Tm shift; 0% = protein alone, 100% = glycine-bound protein; Tm shift relative to glycine control, % at 25 µM; 2.5% of 340,000 active;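 active = melting temperature shift of at least 10% of the positive control shift, at one fixed dose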
# UBC9 SUMO inh: inhibitors of human SUMOylation (UBC9); P63279; HTRF SUMOylation assay, SAE1/SAE2 + UBC9, in vitro; inhibition, % at 35 µM; 0.36% of 290,000 active; in the data active = inhibition above about 50%, passing the limit was not always enough
# Active calls of the source: *; . = no result given.
SMILES,UBC13 inh,sPLA2-III inh,NR3A LBD binder,UBC9 SUMO inh
Cc1cccc(C)c1OCC(=O)N/N=C/C=C/c1ccco1,-16.7,-11.0,-19.8,55.4*
CCOC(=O)c1cccc(NC(=O)c2ccc(NC(=O)c3ccco3)cc2)c1,8.0,-2.6,31.1*,5.8
Cc1ccc(C(C)NC(=O)/C(C#N)=C\c2c(C)[nH]c3ccccc23)cc1 (configuration not stated),14.1,-20.5,17.3*,-1.9
COC(=O)[C@H](C(C)C)N(CCc1cn(Cc2ccc(C)cc2)nn1)S(=O)(=O)c1ccc(F)cc1Br,.,-15.5,.,.
CCOc1ccccc1NC(=O)CSc1nnc(SCc2ccccc2)s1,.,-33.1,.,.
CC(C)(C)N(Cc1cn(CC2CCCCC2)nn1)S(=O)(=O)c1ccc(F)cc1Br,.,-1.3,.,.
CCN(CC)C(=O)c1csc([C@@H]2O[C@H](CO)[C@H](O)[C@H](O)[C@H]2O)n1,.,17.0,.,.
Cc1ccc(C(=O)COC(=O)CNS(=O)(=O)c2ccccc2)cc1[N+](=O)[O-],-3.3,3.3,17.7*,-21.1
O=C(NC1CCCCN(Cc2ccc(Cl)cc2)C1=O)c1cccc(C(F)(F)F)c1 (configuration not stated),.,6.3,.,.
O=C(Nc1ccc(F)cc1)Nc1ccc(S(=O)(=O)N2CCCC2)cc1,2.8,-38.1,28.4*,.
Cc1ccc(S(=O)(=O)Nc2ccc(NC(=O)Nc3ccc(F)cc3F)cc2)cc1,17.9,-37.7,28.9*,-18.1
Cc1ccc(S(=O)(=O)Nc2cc(C(=O)O)ccc2N2CCC(C)CC2)cc1C,.,0.3,.,.
C/C=C/C(=O)Nc1cccc(C(F)(F)F)c1,1.5,2.5,-0.6,4.9
Cc1c(Cl)cccc1NC(=S)N(CCCN1CCOCC1)Cc1cccs1,19.8,-11.0,16.6*,4.6
S=C(NNc1ccnc2cc(Cl)ccc12)Nc1ccccc1Cl,-0.4,2.4,20.4*,13.6
COC(=O)c1ccc2c(=O)n(Cc3ccco3)c(SCC(=O)Nc3cc(C)on3)nc2c1,-16.1,16.1,2.0,24.8
CCOC(=O)[C@]12CCCCC/C=C\1N(Cc1ccc(OC)cc1)C(=O)[C@H]2CC(=O)NCc1ccccc1,.,-12.1,.,.
COc1ccc(-c2nnc(SCC(=O)/C(C#N)=C(\C)N)o2)cc1,3.1,4.5,12.7*,2.4
CCc1ccc(NCc2nc3ccccc3c(=O)[nH]2)cc1,1.7,-9.6,-5.9,-7.5
C[C@@H]1OC(C2CCCCC2)N(C)[C@H]2C[C@H]3c4[nH]c5cccc(-c6ccccc6)c5c4CCN3C[C@@H]12 (some centres not stated),.,-5.7,.,.
CCn1c(SCC(N)=O)nnc1-c1ccc(OC)c(OC)c1,-3.3,8.5,12.7*,19.6
CN(C(=O)COC(=O)COc1ccc2c(c1)CCC2)c1c(N)n(Cc2ccccc2)c(=O)[nH]c1=O,3.0,1.2,18.1*,.
O=[N+]([O-])c1ccc(Cn2ccc3ccc(-c4ccc5ccn(Cc6ccccc6)c5c4)cc32)cc1,.,9.1,.,.
COc1ccc(CC(/C=C/c2ccc(F)cc2)c2ccccc2)cc1 (configuration not stated),.,6.3,.,.
Cc1nn(-c2ccccc2)c(C)c1/C=N/NC(=O)c1[nH][nH]c(=O)c1C,.,5.6,.,.
SMILES,UBC13 inh,sPLA2-III inh,NR3A LBD binder,UBC9 SUMO inh
O=C(Nc1cccc(Cl)c1)OC1CCC12CCC(c1ccccc1)CC2 (configuration not stated),.,-6.1,.,.
CCOc1ccc(OCC(=O)Nc2ccc(N3CCCCC3)cc2)cc1,-0.9,12.5,-0.3,15.8
O=[N+]([O-])c1cc(Cl)ccc1NCCNc1ncc(C(F)(F)F)cc1Cl,-32.3,-0.8,14.3*,4.6
COc1ccc(Nc2nc(-c3cccc([N+](=O)[O-])c3)nc3ccccc23)c(OC)c1,2.2,-3.0,20.7*,6.1
CN1/C(=C/C(=O)c2ccc(Cl)cc2)Sc2cc3c(cc21)OCO3,-15.3,-2.6,16.1*,-7.1
CNc1nc(Cl)c(SC)c(NCc2cccc(OC)c2)n1,25.0,-5.8,17.3*,5.6
CCc1sc(C(=O)Nc2ccc3nc(C)sc3c2)cc1C,9.8,-14.7,-3.7,.
Cc1ccc(SCc2c(C(=O)N/N=C/c3ccccc3)nnn2-c2nonc2N)cc1,2.7,-5.6,32.6*,8.0
O=C(Nc1cccc(Cl)c1)N1CCCCCC1,4.0,2.4,-1.0,7.2
O=C(NCCS(=O)(=O)N1CCN(c2ccccc2F)CC1)c1ccc2c(c1)OCO2,4.4,-4.1,30.6*,.
CCCC1CCC2(CC1)CCC2OC(=O)Nc1ccccc1OC (configuration not stated),.,-1.9,.,.
CCCC(=O)Nc1c(C)n[nH]c1C,3.4,11.2,0.8,10.9
C[C@H](O)[C@@H]1CN2CCc3c([nH]c4c(-c5ccccc5)cccc34)[C@@H]2C[C@@H]1N(C)CC1CCCCC1,.,-3.7,.,.
C=Cc1cccc(NC(=O)c2ccc(NC(=O)c3ccco3)cc2)c1,1.4,-6.5,31.1*,0.9
CC(=O)Nc1ccc(NC(=O)c2ccco2)cc1,1.7,-1.6,-6.0,8.1
O=C(Nc1nc2ncccn2c1-c1ccc(F)c(F)c1)c1ccccc1,.,4.0,.,.
C[C@@H]1[C@@H](O)C[C@@]2(C[C@H](O)c3ccccc3O2)O[C@H]1c1ccccc1,.,-4.3,.,.
O=C(Nc1ccc(NC(=O)c2ccco2)cc1)c1ccc2c(c1)OCCO2,-1.2,11.5,10.1*,27.3
Cc1nonc1CN(C)C(=O)CC1C(=O)NCCN1Cc1ccccc1F (configuration not stated),3.4,8.6,11.1*,10.6
Cc1ccccc1CN1CCCCC(NC(=O)C2CCCCC2)C1=O (configuration not stated),.,1.8,.,.
Cc1onc(-c2ccccc2)c1C(=O)NC(=S)NNC(=O)c1ccncc1,-10.4,19.0,-3.5,13.5
Cc1ccc(/C=C\c2nccc3c2[nH]c2ccccc23)cc1,2.1,-39.7,13.9*,12.5
O=C(N/N=C/c1ccc2c(c1)OCO2)c1cc(-c2ccc(F)cc2)nc2ccccc12,-6.3,-0.3,25.0*,4.9
COC(=O)[C@]12C[C@H](CC(=O)NCCc3ccccc3OC)C(=O)N(Cc3cccc4ccccc34)C1=C[C@H](COCc1ccccc1)O[C@@H]2C,.,-8.4,.,.
CN(C(=O)CSc1nc2ccccc2n1CCc1ccccc1)C1CCS(=O)(=O)C1 (configuration not stated),-5.4,4.2,14.4*,8.4
SMILES,UBC13 inh,sPLA2-III inh,NR3A LBD binder,UBC9 SUMO inh
Cc1[nH]c2ccccc2c1C(=O)C(=O)N1CCOCC1,-4.8,2.4,-0.6,6.1
O=C(Nc1ccc2c(c1)OCO2)c1ccc(Br)s1,18.0,-2.0,21.1*,7.6
O=C(CSc1nc2nc(-c3cccs3)cc(C(F)(F)F)c2c(=O)[nH]1)Nc1ccc(F)c(F)c1,-17.0,-12.9,35.1*,55.5*
COc1ccccc1NS(=O)(=O)c1cc(NC(=O)Nc2ccc(Cl)cc2Cl)ccc1N1CCCCC1,-10.3,2.8,12.5*,0.9
O=C(NC(NC(=S)Nc1ccc(Cl)cc1)C(Cl)(Cl)Cl)c1ccco1 (configuration not stated),-1.5,-15.8,13.4*,-16.4
Cc1cc2oc(C(=O)Nc3ccc(S(N)(=O)=O)cc3)c(C)c2cc1Cl,-4.0,0.4,24.2*,24.9
CCOc1ccc(NC(=O)c2cc3cc4ccc(OC)cc4nc3o2)cc1,4.1,1.1,13.1*,34.1
COc1cccc(CNc2ncnc3cc(Cl)ccc23)c1,.,-1.0,1.3,22.7

# Assay outcomes deposited in PubChem by several laboratories.
